Measurements from the supplement of paper PMC12350171.
Structures can show the parent of a compound that is named as a salt.

These compounds were tested on Haemophilus parainfluenzae (assay: growth AUC normalised to DMSO control (fraction of control); higher = less growth inhibition, active = hit call of the paper). Details: 20 µM;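 active = AUC significantly below DMSO controls by Student t-fit with adjusted P under 0.01; inactive = not significantly reduced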.
Procedure, shortened: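 After two anaerobic passages, pathogens were added at a starting OD578 of 0.01 to pre-reduced mGAM plates holding compound at 20 μM with 1% DMSO; hemin and NAD were supplemented for Haemophilus parainfluenzae. Sealed with breathable membranes, plates were read at OD578 hourly for 24 h, in three biological replicates. The trapezoidal rule, applied up to the exponential-to-stationary transition, gave the growth-curve AUC, which was normalised to DMSO controls on the same plate.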

| SMILES | growth AUC normalised to DMSO control |
| --- | --- |
| CCN(CC)CCOC(=O)C1(c2ccc([N+](=O)[O-])cc2)CCCC1 [Nitrocaramiphen hydrochloride] | 1.01 (inactive) |
| CNC(=O)c1c(I)c(C(=O)NCC(=O)Nc2c(I)c(C(=O)O)c(I)c(C(=O)NCCO)c2I)c(I)c(N(C)C(C)=O)c1I [Ioxaglic acid] | 0.921 (inactive) |
| Cc1cc(-c2ccccc2)nnc1NCCN1CCOCC1 [Minaprine dihydrochloride] | 0.991 (inactive) |
| Cc1cccc(N(C)C(=S)Oc2ccc3ccccc3c2)c1 [Tolnaftate] | 1 (inactive) |
| CC[C@H]1OC(=O)[C@H](C)[C@@H](O[C@H]2C[C@@](C)(OC)[C@@H](O)[C@H](C)O2)[C@H](C)[C@@H](O[C@@H]2O[C@H](C)C[C@H](N(C)C)[C@H]2O)[C@](C)(O)C[C@@H](C)[C@@H]2N[C@@H](COCCOC)O[C@H]([C@H]2C)[C@]1(C)O [Dirithromycin] | 0.0968 (active) |
| CCN(CC)CCOc1ccc(C(=C(Cl)c2ccccc2)c2ccccc2)cc1 [(Z,E) Clomiphene citrate] | 1.02 (inactive) |
| CO[C@@]1(NC(=O)CSCC#N)C(=O)N2C(C(=O)O)=C(CSc3nnnn3C)CS[C@@H]21 [Cefmetazole sodium salt] | 0.0246 (active) |
| CN1CCCN=C1/C=C/c1cccc(O)c1 [Oxantel pamoate] | 0.916 (inactive) |
| O=C(O)c1ccccc1Nc1cccc(C(F)(F)F)c1 [Flufenamic acid] | 0.932 (inactive) |
| N=C(N)NCc1cccc(I)c1 [Iobenguane sulfate] | 1.02 (inactive) |
| c1coc(CNc2ncnc3[nH]cnc23)c1 [Kinetin] | 1.01 (inactive) |
| CC[C@@H]1C(=O)OC[C@@H]1Cc1cncn1C [Pilocarpine nitrate] | 0.981 (inactive) |
| CN1CCN(CCCN2c3ccccc3Sc3ccc(C(F)(F)F)cc32)CC1 [Trifluoperazine dihydrochloride] | 0.927 (inactive) |
| CNCCCC1c2ccccc2C=Cc2ccccc21 [Protriptyline hydrochloride] | 0.977 (inactive) |
| OC(CCCN1CCCCC1)(c1ccccc1)c1ccccc1 [Diphenidol hydrochloride] | 1 (inactive) |
| C[C@H](CCC(=O)O)[C@H]1CC[C@H]2[C@@H]3[C@H](O)C[C@@H]4C[C@H](O)CC[C@]4(C)[C@H]3CC[C@]12C [Chenodiol] | 0.95 (inactive) |
| Clc1ccc(COC(Cn2ccnc2)c2ccc(Cl)cc2Cl)cc1 (configuration not stated) [Econazole nitrate] | 1.09 (inactive) |
| CCOC(=O)[C@@](C)(N)Cc1ccc(O)c(O)c1 [Methyldopate hydrochloride] | 0.995 (inactive) |
| COc1c(N2C[C@@H]3CCCN[C@@H]3C2)c(F)cc2c(=O)c(C(=O)O)cn(C3CC3)c12 [Moxifloxacin] | 0.0254 (active) |
| COc1ccc(CC2c3cc(OC)c(OC)cc3CC[N+]2(C)CCC(=O)OCCCCCOC(=O)CC[N+]2(C)CCc3cc(OC)c(OC)cc3C2Cc2ccc(OC)c(OC)c2)cc1OC (configuration not stated) [Atracurium besylate] | 1.06 (inactive) |
| Cc1ccccc1OCC(O)CO (configuration not stated) [Mephenesin] | 0.93 (inactive) |
| OCCN1CCN(CC/C=C2/c3ccccc3Sc3ccc(Cl)cc32)CC1 [Zuclopenthixol dihydrochloride] | 0.916 (inactive) |
| O=c1[nH]cnc2c1ncn2[C@H]1CC[C@@H](CO)O1 [Didanosine] | 1.03 (inactive) |
| Nc1ccc(S(=O)(=O)Nc2ncccn2)cc1 [Sulfadiazine] | 1.01 (inactive) |
| Clc1ccc(C(c2ccccc2Cl)C(Cl)Cl)cc1 (configuration not stated) [Mitotane] | 1.01 (inactive) |
| COc1cccc(N(C)C(=S)Oc2ccc3c(c2)CCCC3)n1 [Liranaftate] | 1.01 (inactive) |
| CN/C(=N\CCSCc1nc[nH]c1C)NC#N [Cimetidine] | 0.993 (inactive) |
